USP28 block – blocks human USP28 ubiquitin-rhodamine cleavage | Q96RU2 | purified USP28, Ub-rhodamine cleavage fluorescence, 30 min | inhibition, % at 25 µM | hit rate 3% among 47,000 | AID 1645857
USP17 block – human USP17-like deubiquitinase inhibition; purified USP17, Ub-rhodamine cleavage fluorescence, 3 h; AID 1645855; A8MUK1; inhibition, % at 50 µM; hit rate 6.5% among 47,000
USP10 block – human USP10 deubiquitinase inhibition. purified USP10, Ub-rhodamine fluorescence, 60 min. inhibition, % at 20 µM. hit rate 1.1% among 47,000
USP8 inh – inhibitors of human USP8 deubiquitinase | hit rate 4.2% among 47,000 | inhibition, % at 20 µM | purified USP8, Ub-rhodamine cleavage fluorescence, 30 min | P40818 | AID 1645853
Target sequence (P40818 whole entry, looked up): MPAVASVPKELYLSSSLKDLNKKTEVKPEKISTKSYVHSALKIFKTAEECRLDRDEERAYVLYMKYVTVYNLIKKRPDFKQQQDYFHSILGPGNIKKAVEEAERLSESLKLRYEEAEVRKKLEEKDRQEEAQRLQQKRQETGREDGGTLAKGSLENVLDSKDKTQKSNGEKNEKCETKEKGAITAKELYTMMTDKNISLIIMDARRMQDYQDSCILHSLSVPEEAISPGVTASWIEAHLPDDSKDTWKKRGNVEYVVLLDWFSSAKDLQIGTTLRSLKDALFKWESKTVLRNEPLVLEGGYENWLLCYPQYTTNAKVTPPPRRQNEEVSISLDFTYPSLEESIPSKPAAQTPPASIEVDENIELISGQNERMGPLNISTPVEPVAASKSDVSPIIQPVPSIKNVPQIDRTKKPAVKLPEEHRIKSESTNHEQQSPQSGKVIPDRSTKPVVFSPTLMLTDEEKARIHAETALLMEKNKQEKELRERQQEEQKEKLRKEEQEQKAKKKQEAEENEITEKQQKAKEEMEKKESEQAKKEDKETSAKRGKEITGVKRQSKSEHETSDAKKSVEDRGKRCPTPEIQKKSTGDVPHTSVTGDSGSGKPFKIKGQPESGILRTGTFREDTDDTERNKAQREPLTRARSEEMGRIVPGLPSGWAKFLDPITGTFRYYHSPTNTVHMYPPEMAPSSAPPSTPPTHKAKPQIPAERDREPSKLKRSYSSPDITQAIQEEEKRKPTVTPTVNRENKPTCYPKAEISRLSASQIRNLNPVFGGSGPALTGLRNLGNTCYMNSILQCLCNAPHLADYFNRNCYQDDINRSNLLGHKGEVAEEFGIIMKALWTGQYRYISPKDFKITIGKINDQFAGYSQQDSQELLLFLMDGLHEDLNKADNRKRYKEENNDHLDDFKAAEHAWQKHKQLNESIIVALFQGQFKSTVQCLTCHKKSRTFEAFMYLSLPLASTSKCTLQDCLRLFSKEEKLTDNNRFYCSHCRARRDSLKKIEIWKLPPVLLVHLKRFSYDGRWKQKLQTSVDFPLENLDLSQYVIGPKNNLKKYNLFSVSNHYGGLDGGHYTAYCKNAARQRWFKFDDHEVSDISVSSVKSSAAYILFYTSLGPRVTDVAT
USP30 inh – blocks human USP30 ubiquitin-rhodamine cleavage; hit rate 5.3% among 47,000; purified USP30, Ub-rhodamine cleavage fluorescence; Q70CQ3; inhibition, % at 25 µM
Of the large screens only hits and unclear results are named; the others gave an inactive call. A selection: hits, their analogues and other compounds. The true share with any hit is near 14%. No stated cut-off is given here; in the data, active means inhibition above about 30%; inactive means the rest.

CNc1nc(C2CCCCN2C(C)=O)nc2c1CN(S(=O)(=O)c1ccccc1)CC2 (centres undefined)	none
CC(Sc1nc2nn(-c3ccccc3)c(=O)c-2c2n1CCCCC2)C(=O)NC(N)=O (centres undefined)	none
O=C(CC1C(=O)Nc2nc3ccccc3n21)Nc1cccc2ccccc12 (centres undefined)	USP10 block 54, USP8 inh 55, USP30 inh 46
O=C(Nc1ccc(F)cc1)c1cccc(-n2cnnn2)c1	none
Cc1cncc(C(=O)N2CC[C@H]3NC(=O)c4ccccc4OCCCCC[C@H]3C2)c1	none
COc1ccc(/C=C(\C#N)c2nnc(N)s2)cc1	none
CCOc1ccc(NC(=O)CN2CCN(Cc3cccc(C)c3)S2(=O)=O)cc1	none
COc1ccc(C(=O)COC(=O)c2ccccc2NS(=O)(=O)c2ccc(O)c([N+](=O)[O-])c2)cc1	USP28 block 59.6, USP17 block 73.6, USP10 block 62.8, USP8 inh 61.8, USP30 inh 47.2
COc1ccc(S(=O)(=O)N2CC(c3nc4ccc(C)cc4[nH]3)C2)cc1C	none
O=C1CC(c2cccc(Cl)c2Cl)c2c(nc(-c3ccccc3)[nH]c2=O)N1 (centres undefined)	none
O=c1[nH][nH]c(=O)c2n[nH]nc12	USP8 inh 92
COC(=O)c1ccc(COC(=O)c2cc(C)nc3ccccc23)cc1	none
Cc1nc(-c2ncc(C)[nH]2)cc(C2CCCN(Cc3cncs3)C2)n1 (centres undefined)	none
CCN1CC[C@@]2(C(=O)N3CCCC3)CCN(C(=O)Nc3cccc(Cl)c3)CC[C@@H]12	none
O=c1ccc(-c2cc3ccccc3o2)cn1Cc1ccccc1-c1ccccc1	USP28 block 62, USP17 block 48, USP8 inh 84
COc1ccc(-n2nnc(C(=O)Nc3nc(C)c(C)s3)n2)cc1	USP28 block 42, USP17 block 48, USP30 inh 34
CC(C)N1CN=C2NC(c3ccc(N(C)C)cc3)n3c(nc4ccccc43)N2C1 (centres undefined)	none
Cc1nn(C)cc1NC(=O)Nc1ccc(F)cc1	USP30 inh 30.5
Cc1ccc(N2CCN(Cc3nc(-c4ccc(N5CCOCC5)nc4)no3)CC2)cc1	none
O=c1c(-c2nc(C3CC3)no2)cccn1Cc1noc(-c2ccccc2Cl)n1	none
O[C@H]1[C@H](NCc2cccc(C(F)(F)F)c2)[C@@H](c2cncnc2)C[C@H]1O	USP8 inh 61
Cc1cc(C)c(NC(=O)CSc2nc3nccnc3c(=O)n2Cc2ccccc2Cl)c(C)c1	USP28 block 37, USP17 block 49
CN(C(=O)c1cccnc1-c1nc2ccccc2s1)c1ccccc1	none
O=C(CSc1cn(CC(=O)N2CCCCC2)c2ccccc12)Nc1ccc2c(c1)OCO2	none
FC(F)(F)c1ccc(-c2nc(-c3ccc4c(c3)OCCCO4)cs2)cc1	USP30 inh 33
CS(=O)(=O)c1cccc(C(=O)Nc2sc3c(c2C(N)=O)CCCC3)c1	USP17 block 36
O=C(CCC(=O)N1CCC(C(=O)N2CCCCC2)CC1)Nc1ccc(Oc2ccccc2)cc1	none
Cc1cccc(N2CCN(C(=O)CCC3=NS(=O)(=O)c4ccccc4N3)CC2)c1C	none
Cc1ccccc1C(=O)NCCn1cc(SCC(=O)N2CCOCC2)c2ccccc21	none
COc1ccc(C2CCN(CC(=O)NCc3ccco3)CC2)cc1OC	none
Cc1ccc(NC(=O)c2ccc3c(=O)n4c(nc3c2)CCCCC4)cc1S(=O)(=O)N1CCOCC1	USP17 block 36 (no result: USP28 block, USP30 inh)
Cc1cc(C)n2ncc(C(=O)N3CCN(c4ncccn4)CC3)c2n1	none (no result: USP28 block, USP30 inh)
COc1ccc(OC)c(NC(=O)c2cc(Cl)ccc2OC)c1	USP17 block 62
CCOc1ccc(-c2cnc(NCc3cccc(C)c3)n2C)cc1	USP8 inh 53.2
Cc1ccc(-c2nc(C(=O)N3CCC(C(=O)O)CC3)cs2)cc1	none
CN(C)c1ccc(-c2noc(C(=O)NCc3ccccn3)n2)cc1	USP17 block 45
CCCn1c(=O)[nH]c2nc(N3CCCCC3)sc2c1=O	USP17 block 33
COc1ccc2c(c1)C[C@@H](c1cccnc1)N[C@H]2c1ccccn1	none
CCc1nc(N2CCCC2=O)sc1C(=O)Nc1cccc(C)c1	USP28 block 49 (no result: USP17 block)
Cc1ccc2nc(-c3cccc(-c4nc5ccc(C)cc5[nH]4)n3)[nH]c2c1	USP17 block 54, USP8 inh 55
N#Cc1c(F)cccc1N1CCC(C2CCCCCN2C(=O)C2CC2)CC1 (centres undefined)	USP30 inh 34

Screening data deposited in PubChem by Buhrlage Lab, Dana-Farber Cancer Institute and Novartis Institutes for BioMedical Research (Cambridge, Mass).
